Calls of active or inactive are those of the source.
Columns and labels:
[1] = E. coli DRC41 culture turbidity changes, primary screen, E. coli filamentation inducer project, strain DRC41, OD650, 48 h (AID 1152);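 further: E. coli MC1000 strain DRC41 lacking acrAB efflux pump and sulA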; settings: E. coli DRC41 (acrAB sulA), higher = more signal, called active from +8 up or from −8 down
[2] = small-molecule binders of probe aLefty1, primary screen, biochemical, small-molecule microarray, 635/667 nm fluorescence (AID 1153); settings: higher = more signal;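 further: score merges spot fluorescence with signal-to-noise ratio from the scanned slide images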
[3] = PSAC antagonists in infected red cells, primary screen, cell-based, P. falciparum Indochina, OD700, 1 h (AID 1154); settings: P. falciparum Indochina infected RBC osmotic lysis, higher = more signal, called active from +8 up or from −8 down
[4] = PSAC antagonists in infected red cells, primary screen, cell-based, P. falciparum Indochina, OD700, 2 h (AID 1155);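 further: lysis reports solute entry through the parasite surface anion channel PSAC; channel blockers reduce lysis of infected cells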; settings: P. falciparum Indochina infected erythrocytes, osmotic lysis OD700; higher = more signal, called active from +8 up or from −8 down
[5] = osmotic lysis modulators in infected erythrocytes, primary screen, PSAC antagonist project, cell-based, P. falciparum Indochina, OD700, 3 h (AID 1156); settings: higher = more signal, called active from +8 up or from −8 down
[6] = PSAC antagonists in infected red cells, primary screen, cell-based, P. falciparum Indochina, OD700, 18 h (AID 1157); settings: P. falciparum Indochina infected erythrocytes, osmotic lysis OD700, 18 h; higher = more signal, called active from +8 up or from −8 down
[7] = modulators of S6 phosphorylation in cells, primary screen, cell-based, A549, cytoblot, luminescence, serum-stimulated (AID 1158); settings: A549 phospho-S6 cytoblot, 5 h, higher = more signal;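 further: serum-stimulated A549 lung adenocarcinoma cells; signal is phosphorylated S6 detected by cytoblot immunostaining with HRP secondary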
[8] = target: NADPH oxidase 2 (Homo sapiens) (UniProt P04839); assay: NOX2-dependent H2O2 signal modulators, primary screen, NOX inhibitor project, cell-based, HEK293-NOX2, PMA-stimulated, Amplex Red fluorescence (AID 1159); settings: 45 min, higher = more signal, called active from +8 up or from −8 down; further: test concentration not given here
[9] = target: NADPH oxidase 4 (Homo sapiens) (UniProt Q9NPH5); assay: NOX4-dependent H2O2 signal modulators, primary screen, NOX inhibitor project, cell-based, HEK293-NOX4, tetracycline-induced, Amplex Red fluorescence (AID 1160); settings: 45 min, higher = more signal, called active from +8 up or from −8 down
[10] = target: NADPH oxidase 5 (Homo sapiens) (UniProt Q96PH1); assay: NOX5-dependent H2O2 signal modulators, primary screen, NOX inhibitor project, cell-based, HEK293-NOX5, Amplex Red fluorescence (AID 1161); settings: HEK293-NOX5, ionomycin, 45 min, higher = more signal
[11] = A549 cell viability effects, profiling panel, calcein-AM fluorescence, 48 h, basal (AID 1162); settings: higher = more signal; further: test concentration not given here
[12] = adipocyte viability effects, profiling panel, cell-based, 3T3-L1 adipocytes, calcein-AM fluorescence, 48 h, basal (AID 1163); settings: 3T3-L1 adipocytes viability, higher = more signal; further: test concentration not given here
[13] = HepG2 cell viability effects, profiling panel, calcein-AM fluorescence, 48 h, basal (AID 1164); settings: higher = more signal; further: test concentration not given here
[14] = MM1S cell viability effects, profiling panel, calcein-AM fluorescence, 48 h, basal (AID 1165); settings: higher = more signal;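 further: viability of MM1S multiple myeloma cells under basal unstimulated conditions; test concentration not given here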
[15] = basal RPMI8226 viability, no added stimulus, profiling panel, cell-based, calcein-AM fluorescence, 48 h, PK04 Diversity Set (AID 1166); settings: RPMI8226 myeloma viability, higher = more signal;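 further: cells grown under basal conditions without added stimulus; test concentration not given here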
[16] = basal HepG2 mitochondrial membrane potential changes, profiling panel, cell-based, JC-1 fluorescence, 24 h, 100 nL compound (AID 1167); settings: higher = more signal; further: test concentration not given here
[17] = basal 3T3-L1 adipocyte mitochondrial potential changes, profiling panel, cell-based, JC-1 fluorescence, 3T3-L1 adipocytes, 24 h, 100 nL compound (AID 1168); settings: JC-1 mitochondrial fluorescence, higher = more signal, called active from +8 up or from −8 down; further: test concentration not given here
[18] = basal RPMI8226 mitochondrial membrane potential changes, profiling panel, cell-based, JC-1 fluorescence, 24 h, 100 nL compound (AID 1169); settings: RPMI8226 myeloma, JC-1 mitochondrial potential fluorescence, higher = more signal; further: test concentration not given here
[19] = basal MM1S mitochondrial membrane potential changes, profiling panel, cell-based, JC-1 fluorescence, 24 h, 100 nL compound (AID 1170); settings: higher = more signal; further: test concentration not given here
[20] = A549 lung cancer cell viability effects, profiling panel, resazurin fluorescence, 24 h, PK04 Diversity Set (AID 1171); settings: higher = more signal, called active from +8 up or from −8 down; further: test concentration not given here

NADPH oxidase 4 (Homo sapiens), sequence (Q9NPH5 whole entry, looked up): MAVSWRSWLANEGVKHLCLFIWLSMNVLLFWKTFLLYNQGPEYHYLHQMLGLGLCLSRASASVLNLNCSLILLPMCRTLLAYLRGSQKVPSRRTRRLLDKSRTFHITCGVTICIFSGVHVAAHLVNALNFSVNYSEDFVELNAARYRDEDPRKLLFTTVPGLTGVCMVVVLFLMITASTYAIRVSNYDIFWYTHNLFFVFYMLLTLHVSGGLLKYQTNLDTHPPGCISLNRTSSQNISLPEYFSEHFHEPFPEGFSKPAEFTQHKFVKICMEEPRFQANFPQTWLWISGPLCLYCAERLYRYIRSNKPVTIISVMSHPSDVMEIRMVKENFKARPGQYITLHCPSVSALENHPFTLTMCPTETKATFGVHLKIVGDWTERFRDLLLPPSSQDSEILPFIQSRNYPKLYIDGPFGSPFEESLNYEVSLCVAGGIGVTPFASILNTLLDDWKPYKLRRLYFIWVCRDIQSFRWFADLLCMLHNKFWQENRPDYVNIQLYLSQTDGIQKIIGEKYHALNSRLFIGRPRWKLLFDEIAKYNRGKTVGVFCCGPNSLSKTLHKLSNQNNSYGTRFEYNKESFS
NADPH oxidase 2 (Homo sapiens), sequence (P04839 whole entry, looked up): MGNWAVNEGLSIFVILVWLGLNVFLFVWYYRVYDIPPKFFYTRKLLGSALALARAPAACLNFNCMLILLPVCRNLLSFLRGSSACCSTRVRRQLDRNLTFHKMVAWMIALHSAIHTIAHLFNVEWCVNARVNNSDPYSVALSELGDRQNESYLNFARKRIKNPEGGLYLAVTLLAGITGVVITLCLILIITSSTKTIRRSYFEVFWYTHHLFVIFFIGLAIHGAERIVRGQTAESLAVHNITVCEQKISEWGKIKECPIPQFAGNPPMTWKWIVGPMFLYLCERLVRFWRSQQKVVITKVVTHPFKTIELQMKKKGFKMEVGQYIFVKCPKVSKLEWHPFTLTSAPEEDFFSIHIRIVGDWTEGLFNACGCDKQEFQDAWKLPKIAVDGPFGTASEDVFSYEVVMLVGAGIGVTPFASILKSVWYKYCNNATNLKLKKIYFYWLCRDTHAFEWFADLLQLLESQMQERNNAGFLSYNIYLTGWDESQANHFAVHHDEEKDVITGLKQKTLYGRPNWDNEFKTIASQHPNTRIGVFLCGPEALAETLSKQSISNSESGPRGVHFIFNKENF
NADPH oxidase 5 (Homo sapiens), sequence (Q96PH1 whole entry, looked up): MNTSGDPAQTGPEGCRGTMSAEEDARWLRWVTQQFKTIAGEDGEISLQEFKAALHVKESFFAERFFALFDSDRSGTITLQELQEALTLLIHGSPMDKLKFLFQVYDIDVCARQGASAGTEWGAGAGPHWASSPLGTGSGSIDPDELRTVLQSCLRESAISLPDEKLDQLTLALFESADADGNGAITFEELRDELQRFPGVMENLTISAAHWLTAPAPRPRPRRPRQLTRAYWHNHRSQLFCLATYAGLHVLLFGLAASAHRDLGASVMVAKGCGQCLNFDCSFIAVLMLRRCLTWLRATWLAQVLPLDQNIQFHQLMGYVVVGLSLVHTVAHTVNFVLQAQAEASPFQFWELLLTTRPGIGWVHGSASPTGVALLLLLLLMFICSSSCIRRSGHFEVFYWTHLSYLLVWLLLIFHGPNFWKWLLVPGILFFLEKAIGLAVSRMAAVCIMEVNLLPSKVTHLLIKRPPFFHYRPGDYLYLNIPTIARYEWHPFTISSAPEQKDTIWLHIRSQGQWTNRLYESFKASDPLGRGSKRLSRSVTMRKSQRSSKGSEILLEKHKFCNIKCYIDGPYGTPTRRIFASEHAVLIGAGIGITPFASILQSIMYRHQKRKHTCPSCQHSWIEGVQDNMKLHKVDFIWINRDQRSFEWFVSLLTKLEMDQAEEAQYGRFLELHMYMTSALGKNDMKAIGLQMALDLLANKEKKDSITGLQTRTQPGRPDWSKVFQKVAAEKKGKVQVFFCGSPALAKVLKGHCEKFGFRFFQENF

C#CCN=C(N)N
z-score [1]: 0.0764 (inactive) | composite z-score [2]: -0.214 | z-score [3]: 0.269 (inactive) | z-score [4]: 0.347 (inactive) | z-score [5]: -0.765 (inactive) | z-score [6]: -0.0065 (inactive) | z-score [7]: -0.871 | z-score [8]: 0.059 (inactive) | z-score [9]: 0.217 (inactive) | z-score [10]: -0.0927 | z-score [11]: -0.268 | z-score [12]: -0.677 | z-score [13]: 0.527 | z-score [14]: 0.67 | z-score [15]: 0.381 | z-score [16]: -0.794 | z-score [17]: 0.268 (inactive) | z-score [18]: -0.574 | z-score [19]: -0.922 | z-score [20]: 0.0116 (inactive)

Cc1ccc(F)cc1S(=O)(=O)N[C@@H]1CCN(Cc2ccc3[nH]ccc3c2)C1
z-score [1]: -5.9 (inactive) | composite z-score [2]: -0.238 | z-score [3]: 3.05 (inactive) | z-score [4]: 0.843 (inactive) | z-score [5]: 0.255 (inactive) | z-score [6]: 0.673 (inactive) | z-score [7]: -0.0977 | z-score [8]: -0.163 (inactive) | z-score [9]: -1.11 (inactive) | z-score [10]: -1.96 | z-score [11]: 0.173 | z-score [12]: -0.939 | z-score [13]: -0.696 | z-score [14]: -3.43 | z-score [15]: -1.63 | z-score [16]: -1.33 | z-score [17]: -0.261 (inactive) | z-score [18]: 0.321 | z-score [19]: -1.34 | z-score [20]: -0.0035 (inactive)

COCCOC(=O)N1C(=O)[C@@]2(c3cc(C#CC4=CCCCC4)ccc31)[C@H](c1ccccc1OCCO)N1[C@H](c3ccccc3)[C@H](c3ccccc3)OC(=O)[C@H]1[C@@H]2C(N)=O
z-score [1]: 1.97 (inactive) | composite z-score [2]: -0.0611 | z-score [3]: 2.66 (inactive) | z-score [4]: 0.298 (inactive) | z-score [5]: -0.714 (inactive) | z-score [6]: -0.0482 (inactive) | z-score [7]: 2.22 | z-score [8]: 1.77 (inactive) | z-score [9]: 0.548 (inactive) | z-score [10]: -0.172 | z-score [11]: -1.13 | z-score [12]: 2.16 | z-score [13]: -2.29 | z-score [14]: -3.11 | z-score [15]: -4.02 | z-score [16]: -0.985 | z-score [17]: 0.686 (inactive) | z-score [18]: -0.96 | z-score [19]: -1.85 | z-score [20]: -1.35 (inactive)

C=C(C(=O)CC[C@@H](OC(C)=O)c1cccc(OCCO)c1)C(C)C
z-score [1]: -0.369 (inactive) | composite z-score [2]: 0.11 | z-score [3]: 3.09 (inactive) | z-score [4]: -0.0769 (inactive) | z-score [5]: 1.38 (inactive) | z-score [6]: 0.0127 (inactive) | z-score [7]: -0.78 | z-score [8]: 0.825 (inactive) | z-score [9]: -1.12 (inactive) | z-score [10]: -1.05 | z-score [11]: -0.351 | z-score [12]: 0.0938 | z-score [13]: -0.351 | z-score [14]: -1.54 | z-score [15]: -0.0608 | z-score [16]: -1.55 | z-score [17]: 0.216 (inactive) | z-score [18]: 0.592 | z-score [19]: 0.484 | z-score [20]: -0.326 (inactive)

C=CCOC(=O)[C@@H]1[C@H]2C(=O)O[C@H](c3ccccc3)[C@H](c3ccccc3)N2[C@H](c2ccc(OCCOC(=O)[C@H]3C[C@H]4C(=O)NCC(=O)N4[C@H]3c3ccc(O)cc3)cc2)[C@@]12C(=O)Nc1ccc(I)cc12
z-score [1]: -0.707 (inactive) | composite z-score [2]: -0.154 | z-score [3]: 8.8 (active) | z-score [4]: 2.39 (inactive) | z-score [5]: 0.345 (inactive) | z-score [6]: 1.16 (inactive) | z-score [7]: 0.379 | z-score [8]: 0.588 (inactive) | z-score [9]: 0.812 (inactive) | z-score [10]: 0.711 | z-score [11]: -0.441 | z-score [12]: -0.105 | z-score [13]: 0.273 | z-score [14]: -0.172 | z-score [15]: -0.0622 | z-score [16]: -1.59 | z-score [17]: 0.91 (inactive) | z-score [18]: -0.772 | z-score [19]: -1 | z-score [20]: 1.1 (inactive)

C=CC[C@]1(C(=O)NCc2ccccc2)COC(c2ccc(OCCCO)cc2)=N1
z-score [1]: 0.553 (inactive) | composite z-score [2]: 0.743 | z-score [3]: 20.7 (active) | z-score [4]: 6.37 (inactive) | z-score [5]: 1.44 (inactive) | z-score [6]: 0.541 (inactive) | z-score [7]: -0.429 | z-score [8]: -2.18 (inactive) | z-score [9]: 0.00403 (inactive) | z-score [10]: -2.1 | z-score [11]: -0.555 | z-score [12]: 0.548 | z-score [13]: -2.51 | z-score [14]: -2.01 | z-score [15]: -0.953 | z-score [16]: -3.22 | z-score [17]: -0.436 (inactive) | z-score [18]: -0.4 | z-score [19]: -0.107 | z-score [20]: -0.256 (inactive)

CC(C)N1CC=CC23O[C@@H]4C=CCCOC(=O)C4[C@H]2C(=O)N(CCCCCO)[C@@H]3C1=O (stereo not given in full)
z-score [1]: 0.952 (inactive) | composite z-score [2]: -0.0186 | z-score [3]: 1.42 (inactive) | z-score [4]: 0.261 (inactive) | z-score [5]: 2.21 (inactive) | z-score [6]: 0.455 (inactive) | z-score [7]: 1.35 | z-score [8]: 1.42 (inactive) | z-score [9]: 0.356 (inactive) | z-score [10]: 1.48 | z-score [11]: -0.211 | z-score [12]: -0.288 | z-score [13]: 1.28 | z-score [14]: 1.57 | z-score [15]: 1.7 | z-score [16]: 0.77 | z-score [17]: 1.19 (inactive) | z-score [18]: 0.0326 | z-score [19]: -1.08 | z-score [20]: 0.846 (inactive)
